# Screening results from PubChem.
# Sampled rows, rich in hits. Any-hit rate of the full collection: about 2.5%.
# RAD52 inh = RAD52 DNA annealing inhibitors, primary screen, biochemical, FRET, single point, set 2 | DNA repair protein RAD52 homolog (Homo sapiens), P43351 | recombinant RAD52 DNA annealing, FRET fluorescence | inhibition, % at 18.7 µM | hit rate 0.46% among 360,000;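 active = every replicate showing at least 50% inhibition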
# rRNA inh HTS = reduced GFP signal of wild-type E. coli, primary screen, bacterial rRNA inhibitor project, GFP/RFP fluorescence, OD600, single point; E. coli WT GFP vs humanized-ribosome RFP mutants, 24 h; active compounds read low; DMSO median 0, no signal -100; GFP signal change (wild-type ribosome), % (test concentration not listed); hit rate 1.6% among 350,000; AID 720706, 2013;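 active = significant combined selectivity score with lowered wild-type GFP, culture density cut under 30%, mutant RFP and density less affected; inactive = any of these conditions unmet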
# NSD2 HMT inh = NSD2 histone methyltransferase inhibitors, primary screen, biochemical, AlphaScreen, single concentration, set 2 | Histone-lysine N-methyltransferase NSD2 (Homo sapiens), O96028 | NSD2 peptide methylation, 120 min | inhibition, % at 12.5 µM | hit rate 0.54% among 310,000 | AID 743445, 2014; in the data active = inhibition above about 50%
# AF4-AF9 inh = inhibitors of AF4 peptide binding to AF9, primary screen, biochemical, AlphaScreen, biotin-AF4 peptide, FLAG-AF9, single point. Protein AF-9 (Homo sapiens), P42568. inhibition, % at 10 µM. hit rate 0.47% among 350,000;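 active = every replicate reaching a set inhibition limit, whatever the replicate mean, cut at about 25% in these data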;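 note: 0% = plate neutral control median and 100% = total signal loss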
# Target sequence (P42568 whole entry, looked up): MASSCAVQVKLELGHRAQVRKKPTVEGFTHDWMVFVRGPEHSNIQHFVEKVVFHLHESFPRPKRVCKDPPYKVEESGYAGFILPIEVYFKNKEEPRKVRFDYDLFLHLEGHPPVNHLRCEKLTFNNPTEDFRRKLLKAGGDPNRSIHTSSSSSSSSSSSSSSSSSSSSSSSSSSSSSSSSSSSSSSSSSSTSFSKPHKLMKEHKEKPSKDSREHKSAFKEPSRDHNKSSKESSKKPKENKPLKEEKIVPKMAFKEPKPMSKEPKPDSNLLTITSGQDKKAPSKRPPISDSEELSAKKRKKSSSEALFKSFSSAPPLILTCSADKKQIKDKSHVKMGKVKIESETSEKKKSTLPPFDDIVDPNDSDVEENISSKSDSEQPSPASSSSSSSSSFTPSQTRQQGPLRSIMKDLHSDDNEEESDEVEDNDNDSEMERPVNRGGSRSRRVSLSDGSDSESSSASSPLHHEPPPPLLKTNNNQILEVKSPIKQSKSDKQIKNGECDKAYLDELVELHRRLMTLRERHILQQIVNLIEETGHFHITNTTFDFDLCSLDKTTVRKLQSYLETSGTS
# Casp6 inh = human caspase-6 inhibitors, primary screen, biochemical, VEID-R110 fluorescence, single point, set 2; P55212; hit rate 0.53% among 350,000; inhibition, % at 12.5 µM; AID 686996, 2013; purified caspase-6, Z-VEID-R110 cleavage fluorescence;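 active = mean inhibition across replicates at least about 35%, with every replicate also reaching that limit, limit read from the data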;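 note: 0% = median of neutral control wells and 100% = no fluorescence left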
# Alpha artifact = AlphaScreen signal interference with preloaded methylated product, dose response, artefact control for NSD2 inhibitor project, biochemical, cherry-picked samples; shares compounds with NSD2 HMT inh; AlphaScreen artifact counterscreen, preloaded methylated H4 peptide; AC35, µM (doses to about 10 µM), without a hit: at the top dose activity change, negative = signal loss; hit rate 9.4% among 1,500; call rule not given here
# The depositor's hits bear a star; nt = no result given.
SMILES,RAD52 inh,rRNA inh HTS,NSD2 HMT inh,AF4-AF9 inh,Casp6 inh,Alpha artifact
O=C(O)[C@@H]1[C@@H](CO)[C@@H]2Cn3c(ccc(-c4ccncc4)c3=O)[C@H]1N2C(=O)C1CC1,nt,4,nt,nt,nt,nt
C/C=C/c1ccc(C2[C@@H]3CN(C(=O)C4CCOCC4)C[C@H]2N3)cc1 (stereo partly specified),-4,3,nt,-2,2,nt
COCCNC(=O)c1c(NC(=O)c2ccc(Br)o2)n(Cc2ccccc2)c2nc3ccccc3nc12,nt,nt,6,nt,nt,nt
COC(=O)[C@@H]1[C@@H](CO)[C@@H]2Cn3c(ccc(-c4cccc(OC)c4)c3=O)[C@H]1N2CC1CC1,-7,-3,nt,1,-3,nt
COCCCNC(=O)c1c(NC(=O)c2ccco2)n(Cc2ccccc2)c2nc3ccccc3nc12,nt,nt,106*,nt,nt,2%
Cc1cc(/C=C2\C(=O)NC(=O)N(Cc3ccccc3Cl)C2=O)c(C)n1-c1ccc(C(=O)O)cc1,-70,24,58*,3,48*,-8%
CCCCNC(=O)c1c(N)n(CCCOC)c2nc3ccccc3nc12,nt,nt,106*,nt,nt,11%
CC(=O)N(C)C1=Nc2ccc(Cl)cc2C(c2ccccc2)=[N+]([O-])C1,-5,-2,54*,-1,-4,-2%
COC1C(O)C(C)OC(OC2C(Oc3cccc4c(O)c5c(=O)oc6ccc(C)c7c(=O)oc(c34)c5c67)OC(C)C(O)C2O)C1O (stereo unspecified),-12,-2,66*,-2,6,-12%
CC(=O)NC1=C(N2CC2C)C(=O)C(NC(C)=O)=C(N2CC2C)C1=O (stereo unspecified),-19,23,115*,-5,38*,-4%
O=C(O)[C@@H]1[C@@H](CO)[C@@H]2Cn3c(ccc(-c4ccccc4)c3=O)[C@H]1N2S(=O)(=O)c1ccccc1F,-11,2,nt,-1,0,nt
Nc1ccc(C2(c3ccc(N)cc3)CN3CCC2CC3)cc1,nt,nt,176*,nt,nt,-17%
CCC(=NCCCN(CC)CC)c1c(O)n(C2CCCCC2)c(=O)[nH]c1=O,nt,nt,51*,nt,nt,-7%
COCCCn1c(N)c(C(=O)OCCOC)c2nc3ccccc3nc21,nt,nt,73*,nt,nt,-3%
Cc1cccc(OP(=O)(Nc2ccc(F)cc2)Oc2cccc(C)c2)c1,11,-33,-2,-1,-1,nt
CC=Cc1ccc2n(c1=O)C[C@H]1[C@H](CO)[C@@H](C(=O)N(C)C)N[C@@H]21 (mixture of isomers),4,6,nt,0,0,nt
Cc1cc(/C=C2\C(=O)NC(=O)N(Cc3ccccc3)C2=O)c(C)n1-c1ccc(Cl)c(C(=O)O)c1,-133,21,137*,-1,66*,-11%
O=C(Cc1ccncc1)N1CCCCN2[C@H](C1)[C@@H](c1ccc(C#CC3(O)CCCC3)cc1)[C@@H]2CO,-6,10,nt,-4,2,nt
Cc1cccc(S(=O)(=O)N2[C@@H]3c4ccc(-c5ccccc5)c(=O)n4C[C@H]2[C@H](CO)[C@H]3C(=O)O)c1,-9,2,nt,-1,-1,nt
CCOC(=O)c1c(NS(=O)(=O)c2ccccc2)n(CCCOC)c2nc3ccccc3nc12,nt,nt,68*,nt,nt,5%
COCCN1C(=O)/C(=C/c2c(OC)cc(OC)cc2OC)C(=O)N(c2ccccc2)C1=O,-48,12,52*,-1,-2,-1%
O=C(Cc1ccncc1)N1CCCCN2[C@H](CO)[C@H](c3ccc(C#Cc4ccccc4F)cc3)[C@H]2C1,-151,-8,nt,-2,2,nt
Clc1ccccc1Nc1ncnc(-n2cccc2)n1,nt,nt,128*,nt,nt,-5%
CCOc1cc(/C=C2\C(=O)NC(=O)N(CCc3ccc(F)cc3)C2=O)ccc1O,-117,4,53*,1,10,-8%
OC[C@H]1Nc2ccc(C#Cc3cccnc3)cc2[C@H]2NCC[C@H]21,36,5,nt,13,17,nt
Cc1ccc(N2C(=O)NC(=O)/C(=C\C=C\c3ccco3)C2=O)cc1,-218,19,76*,-13,9,-6%
